BJeLR viability = BJeLR cell viability loss; BJeLR (HRASV12) viability, CellTiter-Glo ATP luminescence, 48 h; inhibition, % (test concentration not listed); actives 0.17% (n = 300,000); in the data active = inhibition above about 50%
MazF activator = MazEF (E. coli) toxin RNase activation. FAM/BHQ RNA-DNA oligo cleavage fluorescence, 5 h. actives 0.32% (n = 350,000). activation, % at 20 µM; in the data active = activation above about 50%
PrP 5UTR inh = inhibition of PrP 5' UTR reporter expression; cell-based PrP 5' UTR mRNA reporter, plate reader; inhibition, % (test concentration not listed); actives 0.35% (n = 340,000); AID 488862; in the data active = inhibition above about 52%
PrPC TRFRET = reduces human prion protein on the cell surface | P04156 | cell surface PrPC, TR-FRET read-out | inhibition, % at 13.8 µM | actives 0.43% (n = 370,000) | AID 720596; in the data active = inhibition above about 24%
PrPC confirm = confirmation of inhibitors of cell surface human prion protein. cell surface PrPC level, TR-FRET. shares compounds with PrPC TRFRET. actives 65% (n = 1,500). inhibition, % at 13.8 µM. AID 743200; in the data active = inhibition above about 25%
LD9 cytotox = LD9 cell cytotoxicity, PrPc inhibitor counter-screen. AID 743201. shares compounds with PrPC TRFRET. actives 29% (n = 1,500). LD9 cells cytotoxicity, luminescence viability. inhibition, % at 13.8 µM; in the data active = inhibition above about 9.5%
Hits are given with their value. The list is not random: actives were taken first. Their share in the collection is about 1.1%.

`Cc1ccc(CSC(Nc2ccc(F)cc2)=C(C#N)C#N)cc1` gave BJeLR viability inactive, MazF activator inactive, PrP 5UTR inh inactive, PrPC TRFRET 32.9, PrPC confirm 36.2 and LD9 cytotox 24.7.
Screening COC(=O)[C@]12C[C@H](CC(=O)N3CCN(C(=O)c4ccco4)CC3)C(=O)N(Cc3ccc4c(c3)OCO4)C1=C[C@H](C(C)C)O[C@@H]2C1CC1 returned PrPC TRFRET inactive.
Screening CCCCC(=O)NC(c1ccccc1Cl)c1ccc2cccnc2c1O (stereo not drawn) returned BJeLR viability inactive, MazF activator inactive, PrP 5UTR inh inactive, PrPC TRFRET 39, PrPC confirm 32 and LD9 cytotox 30.
O=C(CN1CCCCC1)Nc1c2c(nc3ccccc13)N(c1ccccc1)CC2 was read as BJeLR viability inactive, MazF activator inactive, PrP 5UTR inh inactive, PrPC TRFRET 44.0, PrPC confirm 102.2 and LD9 cytotox 11.6.
For COc1cc2nc(C3CCC3)n(NC(=O)c3ccco3)c(=O)c2cc1OC the results were BJeLR viability inactive, MazF activator inactive, PrP 5UTR inh inactive, PrPC TRFRET 41.4, PrPC confirm 36.9 and LD9 cytotox inactive.
For CC#CC[N+](C)(C)CCCCCCCCCCCC the results were BJeLR viability inactive, MazF activator inactive, PrP 5UTR inh inactive, PrPC TRFRET 25.5, PrPC confirm 28.2 and LD9 cytotox 15.8.
Cc1cc(Br)c2nc(-c3ccc(Cl)cc3)c(Cc3cccc(Cl)c3)n2c1 was read as PrPC TRFRET inactive.
Cc1ccccc1NC1=NCC(c2ccc([N+](=O)[O-])cc2)S1 (stereo not drawn) was read as BJeLR viability inactive, MazF activator inactive, PrP 5UTR inh inactive, PrPC TRFRET 46, PrPC confirm 44 and LD9 cytotox inactive.
Screening COc1cccc(C(=O)N[C@H](C(=O)N2CCC[C@H]2C(=O)NCCc2ccccc2Cl)C2CCCCC2)c1 returned PrPC TRFRET inactive.
Screening O=C(Nc1cccc2ncccc12)c1ccc(F)cc1 returned BJeLR viability inactive, MazF activator inactive, PrP 5UTR inh inactive and PrPC TRFRET inactive.
CC(C)(C)NC(=O)CN(Cc1cccs1)C(=O)C1COc2ccccc2O1 (stereo not drawn) was read as BJeLR viability inactive, MazF activator inactive, PrP 5UTR inh inactive and PrPC TRFRET inactive.
For Cc1nc(Nc2ncc(C(=O)Nc3c(C)cccc3Cl)s2)cc(N2CCN(CCO)CC2)n1 the results were PrPC TRFRET 25, PrPC confirm inactive and LD9 cytotox inactive.
Screening Cc1cc(/C=C2\C(=O)NC(=O)N(c3ccc(Cl)cc3)C2=O)c(C)n1C returned BJeLR viability inactive, MazF activator inactive, PrP 5UTR inh inactive and PrPC TRFRET inactive.
For CCOC(=O)c1c(C)n(-c2ccccc2)c2ccc(O)cc12 the results were BJeLR viability inactive, MazF activator inactive, PrP 5UTR inh inactive, PrPC TRFRET 27.5, PrPC confirm inactive and LD9 cytotox inactive.
Screening CCCCCCCCCCCCCCCC[N+](C)(C)CC returned BJeLR viability inactive, MazF activator inactive, PrP 5UTR inh inactive, PrPC TRFRET 26.2, PrPC confirm 35.9 and LD9 cytotox 13.8.
Screening Clc1ccc(C(Cn2ccnc2)OCc2c(Cl)cccc2Cl)c(Cl)c1 (stereo not drawn) returned MazF activator inactive, PrP 5UTR inh inactive and PrPC TRFRET inactive.
Cc1cc(NCCN)nc2ccccc12 was read as BJeLR viability inactive, MazF activator inactive, PrP 5UTR inh inactive and PrPC TRFRET inactive.
For CC(=O)NC1CCCCN(Cc2ccc(Cl)cc2)C1=O (stereo not drawn) the results were PrPC TRFRET inactive.
`CN1C(=O)[C@@]2(O[C@H]3[C@H]4C=C[C@@H]([C@H]5C(=O)N(Cc6ccccc6)C(=O)[C@@H]45)N3C3=C2C(=O)CC3)c2ccccc21` gave PrPC TRFRET inactive.
CSc1nc2ccc(NC(=O)c3cccs3)cc2s1 was read as MazF activator inactive, PrP 5UTR inh inactive, PrPC TRFRET 25, PrPC confirm 25 and LD9 cytotox inactive.
`CCCCCN1C(=O)c2cc(OC)ccc2[C@@]2(C(=O)OCC)Cc3cc(Cl)ccc3[C@@H]12` gave PrPC TRFRET 33.4, PrPC confirm 46.6 and LD9 cytotox 98.8.
`O=C(Nc1nc(-c2ccccc2)cs1)C1CCCCN1S(=O)(=O)c1ccc(Cl)cc1` (stereo not drawn) gave BJeLR viability inactive, MazF activator inactive and PrP 5UTR inh inactive.
Screening Cc1ccccc1-c1ccc2c(c1)[C@@H]1C[C@H]3[C@@H](CN1CC2)[C@H](C)OC(c1ccccc1)N3C (stereo partly drawn) returned PrPC TRFRET inactive.
`CCN(CC)C(=O)CSc1ncnc2sc(C)c(C)c12` gave BJeLR viability inactive, MazF activator inactive, PrP 5UTR inh inactive and PrPC TRFRET inactive.
CCC(Sc1ncnc2sc(C)c(C)c12)C(=O)OC (stereo not drawn) was read as BJeLR viability inactive, MazF activator inactive, PrP 5UTR inh inactive, PrPC TRFRET 80, PrPC confirm 106 and LD9 cytotox inactive.
For CCCCN1CCN(C(=O)C2CCN(S(=O)(=O)c3ccc4[nH]c(=O)oc4c3)CC2)CC1 the results were PrPC TRFRET inactive.
Screening COc1ccc(CC2C(=O)NC(C)C(=O)N(C)C3Cc4ccc(cc4)Oc4cc(ccc4O)CC(C(=O)NC(C)C(=O)NC(C)C(=O)N2C)N(C)C3=O)cc1 (stereo not drawn) returned MazF activator inactive, PrP 5UTR inh inactive, PrPC TRFRET 83.3, PrPC confirm 90.3 and LD9 cytotox 34.4.
`Cc1cccc(C)c1OCc1cc(C(=O)N(C)Cc2nc3ccccc3[nH]2)no1` gave BJeLR viability inactive, MazF activator inactive, PrP 5UTR inh inactive and PrPC TRFRET inactive.
`CCN(CC)S(=O)(=O)c1ccc(Cl)c(C(=O)Nc2nnc(C)s2)c1` gave BJeLR viability inactive, MazF activator inactive, PrP 5UTR inh inactive and PrPC TRFRET inactive.
O=C(Nc1nc2ccccc2[nH]1)c1ccc(F)cc1 was read as BJeLR viability inactive, MazF activator inactive, PrP 5UTR inh inactive and PrPC TRFRET inactive.
`Nn1c(SCC(=O)N2c3ccccc3Sc3ccc(Cl)cc32)nnc1-c1cc(-c2ccc(F)cc2)n[nH]1` gave PrPC TRFRET inactive.
For CCCCC(=O)NC(c1ccccc1)c1ccc2cccnc2c1O (stereo not drawn) the results were BJeLR viability inactive, MazF activator inactive, PrP 5UTR inh inactive, PrPC TRFRET 29, PrPC confirm 27 and LD9 cytotox 19.
Cc1cc(NC2CCCCC2)nc2ccccc12 was read as BJeLR viability inactive, MazF activator inactive, PrP 5UTR inh inactive, PrPC TRFRET 25.9, PrPC confirm inactive and LD9 cytotox inactive.
